Assay results taken from PubChem BioAssay (NCATS).
Several values for one entry are separate records, joined by “and”; a condition that tells them apart may be missing. Equal values may be shown once. Results filed as inconclusive are left out. Activity calls are given as the source filed them. The call rests on the fitted dose curve; in most records, active means well fitted inhibition curve with a large enough effect; inconclusive means small, poorly fitted or top-dose-only effect; inactive means flat fitted curve, though single readings scatter.

Key:
[1] = test system: HEK293; assay: Cytotoxic Profiling of Annotated Libraries Using Quantitative High-Throughput Screening (AID 1296008); conditions: Five cell lines viability, CellTiter-Glo ATP luminescence, 48-72 h; max response: active compounds read low; further: potency means the concentration at half of the fitted maximal effect; on max response: on the % scale 0 is the no-effect control and ±100 the full control effect
Summary of the method: (§1)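 Compounds were pin-transferred onto cells and incubated 48 or 72 hr at 37 degree Celsius, 95% humidity. CellTiter-Glo was added, plates sat 10 min at room temperature, then ATP-coupled luminescence was imaged as the viability read-out.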

[2] = test system: KB-3-1; assay: as above; conditions: Five cell lines viability, CellTiter-Glo ATP luminescence, 48-72 h; max response: active compounds read low
Summary of the method: as §1

[3] = test system: NIH3T3; assay: as above; conditions: Five cell lines viability, CellTiter-Glo ATP luminescence, 48-72 h; max response: active compounds read low
Summary of the method: as §1

[4] = test system: MCC-13; assay: qHTS assay to identify novel small-molecules to repurpose for Merkel cell carcinoma treatment (AID 1296009); conditions: MCC and control cell lines, CellTiter-Glo viability, 72 h; series mostly up to 46 µM
Summary of the method: (§2)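 qHTS format: cells treated with library compounds in DMSO across 8 (NPC) or 11 (MIPE) concentrations. Readout after 72 hr at 37 degree celsius was CellTiter-Glo luminescence.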

[5] = test system: MCC-26; assay: as above; conditions: MCC and control cell lines, CellTiter-Glo viability, 72 h; series mostly up to 46 µM
Summary of the method: as §2

[6] = test system: MKL-1; assay: as above; conditions: MCC and control cell lines, CellTiter-Glo viability, 72 h; series mostly up to 46 µM
Summary of the method: as §2

[7] = test system: MKL-2; assay: as above; conditions: MCC and control cell lines, CellTiter-Glo viability, 72 h; series mostly up to 46 µM
Summary of the method: as §2

[8] = test system: UISO; assay: as above; conditions: MCC and control cell lines, CellTiter-Glo viability, 72 h; series mostly up to 46 µM
Summary of the method: as §2

[9] = test system: WaGa; assay: as above; conditions: MCC and control cell lines, CellTiter-Glo viability, 72 h; series mostly up to 46 µM
Summary of the method: as §2

[10] = test system: SC27B; assay: qHTS profiling for inhibitors of Plasmodium falciparum proliferation (AID 504749);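 further: 0% = DMSO vehicle and full inhibition = artemisinin control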; conditions: P. falciparum in erythrocytes, SYBR Green DNA, 72 h; series mostly up to 28.7 µM
Summary of the method: (§3)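 Parasite proliferation within erythrocytes, 72 h exposure. Endpoint: SYBR Green I fluorescence after overnight lysis at room temperature. Controls: 0.29 uM artemisinin, DMSO.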

[11] = test system: TAB109; assay: as above; conditions: P. falciparum in erythrocytes, SYBR Green DNA, 72 h; series mostly up to 28.7 µM
Summary of the method: as §3

[12] = test system: TAB113; assay: as above; conditions: P. falciparum in erythrocytes, SYBR Green DNA, 72 h; series mostly up to 28.7 µM
Summary of the method: as §3

[13] = test system: TAB165; assay: as above; conditions: P. falciparum in erythrocytes, SYBR Green DNA, 72 h; series mostly up to 28.7 µM
Summary of the method: as §3

[14] = test system: W2; assay: as above; conditions: P. falciparum in erythrocytes, SYBR Green DNA, 72 h; series mostly up to 28.7 µM
Summary of the method: as §3

[15] = test system: CRL-7250; assay: Cytotoxic Profiling of Annotated Libraries Using Quantitative High-Throughput Screening (AID 1296008); conditions: Five cell lines viability, CellTiter-Glo ATP luminescence, 48-72 h; max response: active compounds read low; further: potency means the concentration at half of the fitted maximal effect; on max response: on the % scale 0 is the no-effect control and ±100 the full control effect
Summary of the method: as §1

[16] = test system: HaCat; assay: as above; conditions: Five cell lines viability, CellTiter-Glo ATP luminescence, 48-72 h; max response: active compounds read low
Summary of the method: as §1

[17] = test system: HACAT; assay: qHTS assay to identify novel small-molecules to repurpose for Merkel cell carcinoma treatment (AID 1296009); conditions: MCC and control cell lines, CellTiter-Glo viability, 72 h; at 44.8 µM (top of the series) unless noted
Summary of the method: as §2
Further: nearly all actives have a fitted effect of over 60% in size.

CC(C)c1c(CN(C)C(C)Cc2ccccc2)n(C)n(-c2ccccc2)c1=O (stereo not given)
active: Potency [1] 8.41 µM
inactive: max response [2] 1.6% | max response [3] 4.46% | outcome [4] | Potency [5] | Potency [6] | Potency [7] | Potency [8] | Potency [9]

COP(=S)(OC)Oc1ccc(SC)c(C)c1
inactive: Potency [10] | Potency [11] | Potency [12] | Potency [13] | Potency [14] | max response [15] -0.812% | max response [16] -0.754% | max response [2] -16.5% | max response [3] -0.878% | outcome [4] | Potency [5] | Potency [6] | Potency [7] | Potency [8] | Potency [9]

COc1cc(CCN)cc(OC)c1OC
inactive: max response [15] -14.6% | max response [16] -15.9% | max response [2] 2.38% | max response [3] -22.5% | outcome [4] | Potency [6] | Potency [8] | Potency [9]

C[C@]12CCC(=O)C=C1CC[C@@H]1[C@@H]2CC[C@@]2(C)[C@H]1CC[C@]2(C)O
inactive: max response [15] 2.75% | outcome [16] | max response [2] -6.95% and 1.16% | max response [3] -3.69% | outcome [17] | outcome [4] | Potency [6]

CCN[C@@H](C)Cc1cccc(C(F)(F)F)c1
inactive: max response [15] -0.0811% | outcome [16] | max response [2] -9.47% | max response [3] 2.4% | outcome [17] | outcome [4] | Potency [6] | Potency [7] | Potency [8] | Potency [9]

CCCOC(=O)c1cncn1C(C)c1ccccc1 (stereo not given)
inactive: max response [15] -1.16% | outcome [16] | max response [3] 3.77% | outcome [17] | outcome [4] | Potency [5] | Potency [6] | Potency [7] | Potency [8] | Potency [9]

CCN[C@H](C)Cc1cccc(C(F)(F)F)c1
inactive: max response [15] -0.312% | outcome [16] | max response [2] -19.7% | max response [3] -0.0448% | outcome [17] inactive [at 92 µM] | outcome [4] | Potency [6] | Potency [7] | Potency [8] | Potency [9]

CC(C)=CC1C(C(=O)OCN2C(=O)C3=C(CCCC3)C2=O)C1(C)C (stereo not given)
inactive: Potency [10] | Potency [11] | Potency [12] | Potency [13] | Potency [14] | max response [1] -22.7% | outcome [16] | max response [2] 2.15% | max response [3] -1.87% | outcome [17] | outcome [4] | Potency [5] | Potency [6] | Potency [7] | Potency [8] | Potency [9]
